The source of these data is ChEMBL document CHEMBL1157539, “Thousands of chemical starting points for antimalarial lead identification” (Nature, 2010).

By Inhibition is commonly meant the relative decrease from the control value, in per cent. Lower therefore signals little suppression.

Molecules are shown by their SMILES.

Common to all, as to assay type: functional
For experiment [1], the system named is Plasmodium falciparum. Nature of the experiment: GSK_TCMDC: Inhibition of Plasmodium falciparum 3D7 in whole red blood cells, using parasite LDH activity as an index of growth. Test compounds present at 2uM.
The subject of experiment [2] is Plasmodium falciparum. Nature of the experiment: GSK_TCMDC: Inhibition of Plasmodium falciparum Dd2 in whole red blood cells, using parasite LDH activity as an index of growth. Test compounds present at 2uM.
Experiment [3] has as its system HepG2. Nature of the experiment: GSK_TCMDC: Percent inhibition of human HepG2 cell line. Test compounds present at 10uM.

Take `Cc1cccc(CNc2nc(C)cc(NCCC(=O)NCc3cccc(F)c3)n2)c1.O=C(O)C(F)(F)F`: the figures for the Inhibition in experiment [1], in experiment [2] and in experiment [3] were 84%, 13% and 23%, respectively.
For `Cc1noc(-c2ccc3c(c2)CCN(CCC2CCC(NC(=O)/C=C/c4ccc(F)cc4)CC2)CC3)n1.Cl` (stereo not given), the Inhibition in experiment [1] is reported as 91%; in experiment [2], 39%; in experiment [3], 44%.
The matching figures for `CC(C)NCc1ccc(-c2cccc(NC(=O)c3ccc(F)cc3)c2)cc1.O=C(O)C(F)(F)F`: 91%, 7% and 28%.
Turning to `CC(C)CNC(=O)c1cncc(-c2cccc(CNC3Cc4ccccc4C3)c2)c1.O=C(O)C(F)(F)F`, the Inhibition in experiment [1] is 100%; in experiment [2], 19%; in experiment [3], 4%.
The matching figures for `CCCCn1c(Sc2ccc(C#N)c([N+](=O)[O-])c2)nnc1-c1cccc(Cl)c1`: 96%, 87% and 30%.
The matching figures for `CC(=O)c1cccc2[nH]c(C(=O)NC3CCC(CCN4CCc5ccc(C#N)cc5C4)CC3)cc12.Cl` (stereo not given): 96%, 0% and 12%.
The matching figures for `Fc1ccc2c(NN=Cc3ccccc3F)ccnc2c1`: 100%, 99% and 10%.
With `CN1CCC(C(=O)Nc2cccc(-c3cccc(-c4nc5cc(F)ccc5[nH]4)c3)c2)CC1`, the Inhibition in experiment [1] stood at 100%; in experiment [2], 27%; in experiment [3] it was 32%.
The matching figures for `CC(C)CCN1CCC(Oc2ccc(NC(=O)c3ccc(F)cc3)cc2Cl)CC1.O=C(O)C(F)(F)F`: 98%, 88% and 33%.
Consider `CC(C)NCc1cccc(-c2ccc(NC(=O)c3cccc(C#N)c3)cc2)c1.O=C(O)C(F)(F)F`, for which the Inhibition in experiment [1] amounted to 100%; in experiment [2], 95%; in experiment [3], 22%.
On to `CCCN(CCC)CCOc1ccc(C(O)(C#CC(O)(c2ccc(OCCN(CCC)CCC)cc2)c2cccc(Cl)c2)c2cccc(Cl)c2)cc1` (stereo not given), for which the Inhibition in experiment [1] turned out to be 100%; in experiment [2], 98%; in experiment [3], 100%.
As to `O=C(/C=C/c1ccccc1Cl)NC1CCC(CN2CCC(c3c[nH]c4ccncc34)CC2)CC1` (stereo not given), the Inhibition in experiment [1] is listed as 100%; in experiment [2], 100%; in experiment [3], 19%.
`COc1ccc2ccc(F)c(CC(=O)N3CCOC(CNCc4cccc(-c5ccsc5)n4)C3)c2n1` (stereo not given): the Inhibition in experiment [1] came to 92%; in experiment [2] it was 1%; in experiment [3] it was 1%.
With `COc1ccc(NC(=O)CCNc2ccnc(NCCc3ccc(F)cc3)n2)cc1.O=C(O)C(F)(F)F`, the values for the Inhibition in experiment [1], in experiment [2] and in experiment [3] were 94%, 5% and 4%, respectively.
For the molecule `[O-][s+]1nc(NCCCN(Cc2cccs2)c2ccccn2)c(NCc2ccccc2)n1` (stereo not given), the results for the Inhibition in experiment [1], in experiment [2] and in experiment [3] were 92%, 25% and 10%, respectively.
With `CCCCCN1CCCN(Cc2cccc(NC(=O)c3cc4ccccc4s3)c2)CC1.O=C(O)C(F)(F)F`, the values for the Inhibition in experiment [1], in experiment [2] and in experiment [3] were 99%, 30% and 29%, respectively.
The matching figures for `O=C([C@H]1CCCCN1c1ccc([N+](=O)[O-])c2ccccc12)N1CCN(c2ncccn2)CC1`: 97%, 5% and 50%.
For `Cc1ccccc1N1CCN(c2ccc(C(=O)NC(C)C)cn2)CC1.O=C(O)C(F)(F)F`, the Inhibition stood at 89% in experiment [1], 91% in experiment [2] and 13% in experiment [3].
The matching figures for `CCOC(=O)C1=C(C)NC2=C(C(=O)CC(C)(C)C2)C1c1ccc(Br)cc1` (stereo not given): 90%, 66% and 0%.
`Cn1cncc1C(=O)Nc1cccc(-c2cccc(-c3nc4cc(C(F)(F)F)ccc4[nH]3)c2)c1`: the Inhibition is reported as 100% in experiment [1], 99% in experiment [2] and 38% in experiment [3].
The matching figures for `C#CC[C@@H](NC(N)=O)C(=O)O`: 97%, 0% and 1%.
On to `Cc1ccc(NC(=O)c2ccc(NCCCN(C)Cc3ccccc3)c([N+](=O)[O-])c2)cc1F`, for which the Inhibition in experiment [1] worked out at 100%; in experiment [2], 61%; in experiment [3] it was 12%.
The matching figures for `CC(Cc1ccc(CNC(=O)NCc2ccc(CC(C)NCCc3cccc(Cl)c3)cc2)cc1)NCCc1cccc(Cl)c1` (stereo not given): 100%, 44% and 100%.
The matching figures for `Fc1ccc(Nc2ccnc3cc(-c4cccc(CNCCN5CCOCC5)c4)ccc23)c(Cl)c1`: 100%, 99% and 26%.
Take `Cc1cc(N(C)C)nc(Nc2ccc(NC(=O)COc3ccccc3)cc2)n1`: the Inhibition in experiment [1] is listed as 100%; in experiment [2], 67%; in experiment [3] it was 15%.
As for `CCc1cc(OC)ccc1C1CCN(CCCCNC(=O)c2ccc(NC(=O)c3ccc(Cl)cc3)cc2)CC1.Cl`, the Inhibition stood at 95% in experiment [1], 61% in experiment [2] and 23% in experiment [3].
The matching figures for `COc1cccc(-c2csc(C(=O)NC3CCCCN(Cc4ccc(C(C)(C)C)cc4)C3)c2)c1.O=C(O)C(F)(F)F` (stereo not given): 97%, 66% and 9%.
The matching figures for `CC(C)(C)c1ccc(CN2CCCCC(NC(=O)c3cc(-c4ccccc4Cl)cs3)C2)cc1.O=C(O)C(F)(F)F` (stereo not given): 100%, 98% and 3%.
The matching figures for `Cn1cnnc1Sc1ccc(CN2CCOc3ccc(C4=CCCCC4)cc3C2)o1`: 98%, 97% and 1%.
For `COc1ccc(Nc2nccc(N3CCC(NC(=O)C(C)c4ccc(Cl)cc4)CC3)n2)cc1` (stereo not given), the Inhibition in experiment [1] was determined as 94%; in experiment [2], 52%; in experiment [3] it was 18%.
